Among the data in PubChem BioAssay AID504406 (Broad Institute, 2011) are inhibition values, retold here.

The campaign covered roughly 320,000 compounds. About 190 (0.059%) were called active. Cut-off read from the data, not from the text of the source: active = inhibition above about 10% (passing the limit was not always enough); inconclusive = no clear call, values can overlap the other calls. For the sample, actives were picked, then their nearest neighbours and some compounds at random.

In the experiment the target is UDP-galactopyranose mutase (Mycobacterium tuberculosis (strain ATCC 25618 / H37Rv)) (UniProt P9WIQ1). The experiment can be described thus: blockers of Mtb UDP-galactopyranose mutase – biochemical, fluorescence polarization, single point, primary screen (AID 504406). The conditions noted are these: purified UGM, fluorescence polarization probe displacement; at 10 µM; hits give high values. In general terms: In fluorescence polarisation assays a small probe gives low polarisation when free and higher when bound to something large.
UDP-galactopyranose mutase (Mycobacterium tuberculosis (strain ATCC 25618 / H37Rv)), sequence (P9WIQ1 whole entry, looked up): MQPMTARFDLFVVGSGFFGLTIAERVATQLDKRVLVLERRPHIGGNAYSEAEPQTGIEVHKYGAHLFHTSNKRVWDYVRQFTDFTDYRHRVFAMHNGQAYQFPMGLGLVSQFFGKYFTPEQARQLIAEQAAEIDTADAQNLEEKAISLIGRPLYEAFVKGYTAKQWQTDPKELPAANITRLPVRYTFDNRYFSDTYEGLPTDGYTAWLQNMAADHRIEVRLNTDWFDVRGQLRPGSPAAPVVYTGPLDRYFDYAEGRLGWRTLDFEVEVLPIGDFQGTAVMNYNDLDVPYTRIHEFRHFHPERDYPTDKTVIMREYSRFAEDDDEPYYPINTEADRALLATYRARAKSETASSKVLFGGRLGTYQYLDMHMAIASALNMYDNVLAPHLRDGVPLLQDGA
Consider `CCN(Cc1ccncc1)C(=O)CCc1ccccc1`, for which the inhibition is -1.33% (inactive). Regarding `COc1ccc(OC)c(C2N(c3ccccn3)C(=O)C3CCCN32)c1` (stereo not given), the inhibition was -1.67% (inactive).

With `Cc1ccc(NS(=O)(=O)c2ccc(F)cc2)nc1`, the inhibition was -0.636% (inactive). In the case of `COc1ccc(-c2cc(C(=O)N3CCN(c4ccc(F)cc4)CC3)no2)cc1`, the inhibition is 0.979% (inactive). To `COc1cc(S(=O)(=O)N(Cc2cccs2)C2CC2)ccc1-n1cnnn1` belongs -0.867% (inactive); to `COc1ccc(CNC(=O)C(=O)NCC2OCCN2C(=O)c2ccc(OC)cc2)cc1` (stereo not given), -1.77% (inactive); to `CC(=O)Nc1ccc(S(=O)(=O)NC(C)C(=O)OCCOc2ccc(F)cc2)cc1` (stereo not given), -1.41% (inactive). The same measure for `O=C(NCc1cccnc1)Nc1cccc(NC(=O)NCc2cccnc2)c1F`: -4.12% (inactive); for `CCOC(=O)c1ccc(NC(=S)N2CCN(c3ccccn3)CC2)cc1`: 0.665% (inactive). To `CC(C)Oc1ccccc1C(=O)NC(CO)C(=O)O` (stereo not given) belongs -1.15% (inactive); to `CC(C)CCNc1nc(N2CCCC2)c2c(c1C#N)CCN(C)C2`, 3.98% (inactive). On to `COc1cccc(NC(=S)N(CCc2c(C)[nH]c3ccccc23)Cc2ccco2)c1`, for which the inhibition is 5.05% (inactive). Take `COc1ccc(-c2nnc(SC(=O)N3c4ccccc4Sc4ccccc43)o2)cc1`: the inhibition is -0.412% (inactive).

Regarding `Cc1cc(C(=O)OCC(=O)Nc2ccc(F)c(F)c2)c(C)o1`, the inhibition is -0.0838% (inactive). The same measure for `O=C1CCC(C(=O)N2CCN(c3ccccc3Cl)CC2)CN1CC1CCCCC1` (stereo not given): 0.849% (inactive); for `COc1ccc(/C=C/C(=O)OCC(=O)NC2CCCCCC2)cc1OC`: 29.9% (active). Regarding `Clc1ccc(-c2cc(COc3ccccc3)no2)cc1Cl`, the inhibition is 2.39% (inactive).

`CCOc1c(Nc2cccc(Cl)c2)c(=O)c1=O`: the inhibition was 1.65% (inactive). On to `COC(=O)C1(C)CC1(c1ccccc1)c1ccccc1` (stereo not given), for which the inhibition is -0.587% (inactive).

For the compound `Cn1c(CC2Sc3ccccc3NC2=O)nnc1SCC(=O)c1ccc(Cl)cc1` (stereo not given), the inhibition was 1.26% (inactive). To `Cc1cc(NC(=O)CCS(=O)(=O)c2ccc(F)cc2)no1` belongs 1.59% (inactive); to `COc1ccnc(Oc2ccccc2)c1-c1ncn[nH]1`, 1.4% (inactive). As for `O=C(O)C1CC=CCC1C(=O)NCCc1ccccc1` (stereo not given), the inhibition was -0.437% (inactive). For the compound `CC1CC(NC(=O)/C(C#N)=C/c2ccc[nH]2)CC(C)(C)C1` (stereo not given), the inhibition is -0.655% (inactive). As for `O=C(c1ccc(Cl)c(S(=O)(=O)N2CCCCCC2)c1)N1CCN(c2ccc(O)cc2)CC1`, the inhibition was 0.826% (inactive).

In the case of `O=C1NC(=O)C(c2ccc(Cl)cc2)N1` (stereo not given), the inhibition is 0.455% (inactive). The same measure for `CN1C(=O)CC(N2CCN(c3ccccn3)CC2)C1=O` (stereo not given): -2.59% (inactive); for `CCCn1c2ccccc2c2cnn(CC(=O)NCCCN3CCCCC3CC)c(=O)c21` (stereo not given): -1.26% (inactive). To `O=C(CC1Oc2ccccc2NC1=O)NCCCN1CCN(Cc2ccccc2)CC1` (stereo not given) belongs -0.871% (inactive); to `COCCn1c(SCc2nc3cc(OC)c(OC)cc3c(=O)[nH]2)nnc1-c1ccncc1`, 0.376% (inactive). To `C=C(Br)CN1CCN(CC(=C)Br)CC1` belongs 2.58% (inactive).

Turning to `COc1cc(NC(=O)C2=C(C)OCCS2)c(Cl)cc1C(=O)NCCN1CCN(C)CC1`, the inhibition is -0.476% (inactive). For the compound `Cc1noc(C)c1S(=O)(=O)Nc1ccc(C(=O)O)cc1`, the inhibition is -2.83% (inactive). In the case of `CCN(CCCCOC(=O)c1ccc(OC)c(OC)c1)C(C)Cc1ccc(OC)cc1` (stereo not given), the inhibition is 0.111% (inactive).

As for `CCOC(=O)c1c(NC(=O)CN2C(=O)NC3(CCC(C)CC3)C2=O)sc(C)c1CC` (stereo not given), the inhibition is -4.1% (inactive).

Take `COc1ccc(OC)c(CCNC(=O)CCn2ccc3cc(S(=O)(=O)N4CCCC4)ccc32)c1`: the inhibition is -0.0435% (inactive).

With `O=C(c1ccco1)N1CCN(C(=O)C2CCCN(S(=O)(=O)c3cccc4nsnc34)C2)CC1` (stereo not given), the inhibition is 1.18% (inactive). On to `Cc1ccc(CCn2c3c(c4ccccc42)CN(C)CC3)cn1`, for which the inhibition is 0.129% (inactive). To `O=C1CCC(Cc2ccccc2)N1` (stereo not given) belongs 1.36% (inactive). The same measure for `CC(=O)Nc1ccc(NC(=O)C2CCCN2S(=O)(=O)c2cccc(C(F)(F)F)c2)cc1` (stereo not given): -2.31% (inactive); for `O=C(CC1CCCCC1)Nc1c2c(nn1-c1ccc(F)cc1)CS(=O)(=O)C2`: -1.58% (inactive). Take `Cc1ccc(S(=O)(=O)N(CC(=O)N/N=C/c2ccc(F)cc2)c2cccc3cccnc23)cc1`: the inhibition was 1.31% (inactive).

For the compound `CCOC(=O)c1cc2c(ccn2C)n1CC(=O)N1CCC(C)CC1`, the inhibition was -2.05% (inactive). To `CC(OC(=O)c1ccc2noc(-c3ccccc3)c2c1)C(N)=O` (stereo not given) belongs 1.01% (inactive); to `O=C(CCCN1CCc2[nH]c3ccc(F)cc3c2C1)c1ccc(F)cc1`, -0.464% (inactive). On to `CCc1c(C)[nH]c(=S)c(C#N)c1C`, for which the inhibition was 1.29% (inactive). With `CCc1ccccc1NC(=S)Nc1cc(OC)c(NC(=O)C(C)C)cc1OC`, the inhibition was 0.622% (inactive). As for `CN(C)S(=O)(=O)c1ccc2oc(SCC(=O)Nc3ccccc3F)nc2c1`, the inhibition was -1.09% (inactive).

`COc1ccc(/C=C(/NC(=O)c2ccco2)C(=O)Nc2ccc(C(C)=O)cc2)cc1`: the inhibition was 0.676% (inactive). In the case of `CC1CC(=O)N(CC(=O)Nc2cccc(Cl)c2)c2ccccc2S1(=O)=O` (stereo not given), the inhibition is -0.479% (inactive). To `CC(C)(C)CN1CCNC(=O)C1CC(=O)NC1Cc2ccccc2C1` (stereo not given) belongs -0.537% (inactive); to `CCOCCN(C=O)c1cccc(OC)c1`, -2.42% (inactive). For `N#Cc1c(N)nc2c3c(sc(=N)c2c1N)NC(=O)CC3c1ccccc1Cl` (stereo not given), the inhibition is 2.45% (inactive). To `COc1ccc(N(C(=O)c2ccc(C)cc2)S(=O)(=O)c2cccs2)cc1` belongs 0.9% (inactive); to `CCSC1(SCC)N=C(N)C2(C#N)C(c3ccccc3)NC(C)=CC12C#N` (stereo not given), 0.444% (inactive); to `O=C(O)c1ccc(F)c(S(=O)(=O)Nc2ccccc2)c1`, 2.67% (inactive). Turning to `CC(=O)N1CC2(C)CN(C(C)=O)CC(C)(C1)C2=O`, the inhibition was -1.57% (inactive). `COCCN(C(=O)C(C)C)c1nnc(-c2ccc(C(C)(C)C)cc2)s1`: the inhibition was 2.82% (inactive). To `COc1cccc(/C=N/NC(=O)C(=O)N2CCCC2)c1` belongs -1.54% (inactive).

`O=C(COC(=O)CCCSc1nc2ccccc2[nH]1)Nc1ccc(Oc2ccccc2)cc1`: the inhibition is -1.64% (inactive).

Broadly, the inhibition is the relative decrease from the control value, in per cent.
